Experimental data published in PubChem BioAssay AID588832 (Broad Institute, 2011).
The campaign covered roughly 8,000 compounds. Fewer than 10 were called active. The rule behind the calls is not given here. A selection follows.

tested on: hedgehog, isoform A (Drosophila melanogaster); assay: Drosophila hedgehog isoform A inhibitors, primary screen, biochemical, plate reader, single concentration (AID 588832); settings: Biochemical plate reader assay, at 30.3 µM, active compounds read high;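 note: 0% = neutral control wells and 100% = positive control wells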

inhibition, inactive:
CCCCOC(=O)c1cc(=O)[nH]c(=O)[nH]1 5.12%
Cc1c(C)c2c(OCC(=O)N[C@@H](Cc3ccccc3)C(=O)O)cc3c(c2oc1=O)CCC(C)(C)O3 -1.79%
CCOC(=O)c1c(C)c(-c2ccccc2)n(CC(=O)N2CCCC2)c1C 0.909%
Cc1cc2ccccc2n1CCNC(=O)C(C)C 5.17%
Cc1c(S(=O)(=O)Nc2cccc(Cl)c2)c(=O)n(C)c(=O)n1C 0.909%
CC(=O)c1ccc(NC(=O)CCS(=O)(=O)c2ccc3c(c2)n(C)c(=O)c(=O)n3C)cc1 1.81%
COc1ccc(NC(=O)NCCCN2CCN(c3cc(C)ccc3C)CC2)cc1 3.64%
CCOc1ccc(CC(=O)NCc2ccc3c(c2)cc(C)n3C)cc1 3.85%
Cn1c(Cn2c(=O)sc3ccccc32)nnc1SCC(=O)Nc1cccc(Cl)c1 11.1%
Cc1cc2c(cc(C(=O)N3CCC(C(=O)N4CCCC4)CC3)n2Cc2c(F)cccc2Cl)o1 6.84%
COC(=O)C1=C(C)Nc2ccc(C)cc2S1 0%
O=C(CCC(=O)N1CCOc2ccccc21)Nc1ccccc1Br 6.78%
Cc1ccccc1C(=O)Nc1nnc(S(=O)(=O)N2CCCCC2)s1 3.67%
COc1ccc(NC(=O)c2cc(S(=O)(=O)N3CCc4ccccc43)cn2C)cc1 -3.51%
Cc1ccc(C)c(N2CCN(C(=O)c3ccc4c(=O)n5c(nc4c3)CCCCC5)CC2)c1 -12.9%
Cc1ccc(C(=O)NCCSc2c(C)[nH]c3ccccc23)cc1[N+](=O)[O-] 3.51%
Cc1c(C(=O)NNc2cc(=O)n(C)c(=O)n2C)cccc1[N+](=O)[O-] 1.72%
CCN(Cc1ccccc1)S(=O)(=O)c1cc(C(=O)OC)n(C)c1 6.72%
CCOCCn1c(SCc2ccc(F)cc2)nc2c1c(=O)[nH]c(=O)n2C -3.67%
O=C(NCCCN1CCOCC1)c1ccccc1N1C(=O)[C@@H]2Cc3c([nH]c4ccccc34)C(c3cccc(Cl)c3)N2C1=O (stereo not given in full) 0%
O=C(O)C(c1ccccc1)c1ccccc1 8.45%
COc1ccc2[nH]c3c(c2c1)CCN1C(=O)N([C@@H](C)C(=O)NCc2ccc(C)cc2)C(=O)[C@]31C 0%
Cc1ccc2c(c1)N(CC(=O)NC1CCCC1)C(=O)c1cccnc1O2 16.7%
CCOC(=O)Cn1c(=O)n(Cc2ccco2)c(=O)c2ccc(C(=O)NC3CCCC3)cc21 -13%
COc1cccc(-c2nc(C(=O)NCC3CCCO3)cc3c2[nH]c2ccccc23)c1 (stereo not given) 0.0615%
c1ccc(Nc2nc3ccccc3n3nnnc23)cc1 1.79%
CC(C)[C@H](NC(=O)[C@@H]1Cc2c([nH]c3ccccc23)C2c3ccccc3C(=O)N21)C(=O)N1CCC[C@H]1C(=O)O (stereo not given in full) 5.17%
CC(=O)c1ccc(N2CCN(C(=O)c3ccc(NC4=NC5CS(=O)(=O)CC5S4)cc3)CC2)cc1 (stereo not given) 3.39%
CCOc1ccc(C2CC(c3cccc(OC)c3)n3nc(N)nc3N2)cc1 (stereo not given) 15%
CCCCCCc1cc2cc(/C(N)=N/NC(=O)c3ccncc3)c(=O)oc2cc1O 10.7%
O=C(NCc1cn2ccsc2n1)c1c(F)cccc1Cl 5.46%
CCCCC(NC(C)=O)c1nc2ccccc2[nH]1 (stereo not given) 5.42%
CCCCNC(=S)NCc1ccc2[nH]c(C)cc2c1 -0.909%
Cc1ccc(NC(=O)C2CCCN(S(=O)(=O)c3ccc4[nH]c(=O)ccc4c3)C2)cc1C (stereo not given) 0%
CC(C)(O)CCCC(C)(O)c1ccc(C(=O)O)cc1O (stereo not given) 6.9%
CCc1cccc(NC2c3ccccc3C(=O)N2c2ccc(C)cn2)c1 (stereo not given) 5.06%
Nc1nonc1-n1nnc(C(=O)N/N=C/c2ccc(O)cc2)c1CN1CCCCCC1 -1.79%
CCN1C(=O)c2ccccc2S(=O)c2ccc(C(=O)NCCCN3CCCC3=O)cc21 (stereo not given) -4.3%
COC(=O)C1=C(C)n2cnnc2NC1c1ccc(Cl)cc1 (stereo not given) 15%
CCCn1c(CN2CCCCC2C)nc2c1c(=O)n(C)c(=O)n2C (stereo not given) 3.57%
Cc1ccc2c(c1)N(C(=O)CCC(=O)NCCCN1CCN(C)CC1)CCO2 5.23%
O=c1ccc2cc(S(=O)(=O)N3CCN(c4ccccc4F)CC3)ccc2[nH]1 -3.85%
O=C(COC(=O)C1CC(=O)N(C2CCCCC2)C1)c1ccc(F)cc1 (stereo not given) 15%
CCOc1ccc(NC(c2ccccn2)c2oc(CO)cc(=O)c2O)cc1 (stereo not given) 1.85%
COc1ccccc1CNC(=O)[C@H](Cc1c[nH]c2ccccc12)NC(=O)[C@@H]1Cc2ccccc2CN1 3.6%
Cc1cc(NS(=O)(=O)c2ccc(NC(=O)c3cnc4scc(C)n4c3=O)cc2)nc(C)n1 6.2%
O=c1c(Cc2ccccc2O)c(O)nc2n1CCCS2 3.39%
Cc1[nH]c2ccccc2c1SCC(=O)N1CCCc2ccccc21 1.79%
C/C=C/c1cc(OC)c2c(c1)[C@H](C)[C@@H](c1ccc(O)c(OC)c1)O2 0%
CC1CCCN(C(c2ccccc2)c2sc3ncnn3c2O)C1 (stereo not given) 5.06%
O=c1cc(-c2ccc(O)cc2)oc2c(-c3c(O)cc(O)c4c(=O)cc(-c5ccc(O)cc5)oc34)c(O)cc(O)c12 3.51%
CC(=O)NCCn1c(C)cc2ccccc21 0%
O=C1C=C(O)c2cccc(O)c2C1=O 9.84%
Cc1ccc(Cl)cc1N1CCN(C(=O)COc2ccc(S(=O)(=O)NC(C)C)cc2)CC1 7.28%
CCOC(=O)N1CCN(c2cc(=O)n(-c3ccc(Br)cc3)c(=O)[nH]2)CC1 6.78%
